# About 3,200 (25%) of roughly 13,000 compounds showed an effect of 50% or more. The list shows a part of the results.
# System: P. falciparum stage V gametocytes
# Set-up: BacTiter-Glo ATP luminescence viability of purified stage V gametocytes in 384-well plates, per cent inhibition versus DMSO
# Conditions: 48 h, 5 µM; inhibitor
row,SMILES,% Inhibition [%]
1,CCOc1cc(CC)ccc1C1CCN(CCN2CCC(NC(=O)c3ccc(-c4ccc(C(C)=O)cc4)cc3)CC2)CC1 [TCMDC-138882],-11.21
2,Cc1cc(CN2CC[C@H](NC(=O)c3ccc(Cl)c(Cl)c3)C2)ccc1OC1CCN(Cc2ccccc2)CC1 [TCMDC-140282],-33.37
3,O=C(O)C(F)(F)F.O=C1CCCN1CCCNCc1ccc(-c2ccc(-c3nc4cc(C(F)(F)F)ccc4[nH]3)cc2)cc1 [TCMDC-132760],37.39
4,Cc1cc(NCCc2ccccc2)nc(/N=C(\N)Nc2cccc([N+](=O)[O-])c2)n1 [TCMDC-138371],3.581
5,Cc1c(C)c2c(c(C)c1O)CC[C@@](C)(C(=O)N1CCC(CCN3CCC(c4c[nH]c5ccccc45)CC3)CC1)O2 [TCMDC-139898],69.88
6,COc1c(C)cc(I)cc1CNCCCNc1cc(=O)c2ccccc2[nH]1 [TCMDC-140056],-89.66
7,CN(CCCc1c[nH]c2ccccc12)CCC1CCC(NC(=O)/C=C/c2ccc(Cl)c(Cl)c2)CC1 (centres unmarked) [TCMDC-139449],-10.77
8,Cc1ccccc1CNc1noc(-c2c(-c3ccccc3)noc2C)n1 [TCMDC-134201],-15.74
9,O=C(Nc1cccc(CN2CCN(C(=O)c3cccc(F)c3)CC2)c1)c1ccco1 [TCMDC-136324],35.66
10,COc1ccc2[nH]cc(C3CC4CCC(C3)N4CCC3CCN(C(=O)/C=C/c4ccc(Cl)c(Cl)c4)CC3)c2c1 (stereo not drawn) [TCMDC-139670],106
11,Cc1[nH]c(C)c(-c2ccc(-c3ccc(OC(F)(F)F)cc3)cc2)c(=O)c1Cl [TCMDC-136060],114.3
12,CCOC(=O)c1ccc(-c2cnoc2-c2cc(CC)c(OC)cc2O)o1 [TCMDC-124201],-15.35
13,O=S(=O)(c1ccc(NC(=S)NN=Cc2ccccn2)cc1)N1CCCCC1 [TCMDC-125787],60.8
14,NC(N)=Nc1ccc(CCc2ccc(N=C(N)N)cc2)cc1 [TCMDC-137701],-9.941
15,CC(=O)Nc1nc(C)c(-c2csc(Nc3ccc(Cl)cc3)n2)s1 [TCMDC-123995],-35.56
16,N#Cc1ccc(-c2ccc(C(=O)NCCCCN3CCC(n4cnc5ccccc54)CC3)cc2)cc1 [TCMDC-138796],-25.18
17,CCn1c(-c2nonc2N)nc2c(-c3cccc(NC(=O)Nc4ccc(C(F)(F)F)cc4)c3)ncc(OCCCN)c21 [TCMDC-136179],115.3
18,Cc1ccc(C)c(NC(=O)NCCNc2ccnc(Nc3ccc(F)cc3)n2)c1 [TCMDC-133638],7.929
19,COc1ccc(-c2csc(N(CCCN(C)C)C(=O)c3cc4c(C)nn(-c5ccccc5)c4s3)n2)cc1 [TCMDC-124034],46.49
20,COc1ccccc1C1CN(Cc2coc3ccccc3c2=O)Cc2ccccc2O1 (centres unmarked) [TCMDC-124669],4.679
21,O=C(/C=C/c1ccc(Cl)c(Cl)c1)NCCCCCN1CCC(c2c[nH]c3ccccc23)CC1 [TCMDC-139172],95.4
22,CS(=O)(=O)Nc1ccc(-c2ccc3ccnc(N)c3c2)cc1 [TCMDC-136788],43.95
23,COCCNCc1cccc(C#Cc2cc3ncnc(Nc4ccc(OCc5cccc(F)c5)c(Cl)c4)c3s2)n1 [TCMDC-138842],7.186

row,SMILES,% Inhibition [%]
1,Cc1cc(N[C@@H](CC(C)C)C(=O)NCc2cccc(F)c2)nc(NCC2CCCCC2)n1 [TCMDC-134916],-56.42
2,Oc1ccc(CN2CCC(NCc3cccc4ccccc34)CC2)cc1 [TCMDC-141654],18.51
3,COc1ccc2cc(C(c3nnnn3CC3CCCO3)N3CCc4ccccc43)c(=O)[nH]c2c1 (centres unmarked) [TCMDC-123534],43.68
4,O=C(CCCCCNC(=O)c1ccc(O)c(-c2ccc(Cl)c(Cl)c2)c1)NC1CCCCCC1 [TCMDC-140842],-20.8
5,Cc1ccc(CNC(=O)[C@H](CCCN)Nc2cc(C)nc(NCC3CCCCC3)n2)cc1 [TCMDC-134923],95.63
6,O=C(Nc1nccs1)c1cc(-c2cccnc2)nc2ccc(Br)cc12 [TCMDC-125215],-12.6
7,O=C(NC1CCC(N2CCC3(CC2)C(=O)NCN3c2ccccc2)CC1)c1cc2ccccc2[nH]1 (centres unmarked) [TCMDC-132886],76.36
8,Cc1cc(NCC(C)C)c2[nH]nc(-c3ccccc3)c2n1 [TCMDC-131557],-38.79
9,CNCCNCc1cccc(-c2cccc(-c3nc4ccc(F)cc4[nH]3)c2)c1 [TCMDC-132840],70.05
10,COc1ccc(NC(=O)CCNc2cc(C)nc(NCCOc3ccccc3)n2)cc1 [TCMDC-134876],16.63
11,Cc1cccnc1Nc1nc(-c2ccccn2)cs1 [TCMDC-125846],115
12,COc1cc(C(=O)N2COCC(CCCN3CCC(N4CCCC4)CC3)(c3ccc(Cl)c(Cl)c3)C2)cc(OC)c1OC (stereo not drawn) [TCMDC-141758],14.16
13,COc1ccccc1-c1cccc(-c2cccc(NC(=O)c3ccc([N+](=O)[O-])o3)c2)n1 [TCMDC-124800],105.3
14,Cc1cccc2nc(-c3ccc(-c4cccc(CNCCN5CCNCC5)c4)cc3)[nH]c12 [TCMDC-132867],101.3
15,Cc1ccc(S(=O)(=O)N2CCN(C(=O)c3cc(-c4cccs4)[nH]n3)CC2)c(C)c1 [TCMDC-124700],26.64
16,N#Cc1ccc(NC(=NC2CCN(Cc3ccccc3)CC2)Nc2ccccc2Cl)c(O)c1 [TCMDC-140256],-5.798
17,Cc1ccc(NC(=O)c2ccc3ncccc3c2)cc1OC1CCN(CCC(C)C)CC1 [TCMDC-133975],32.86
18,O=C(Nc1ccccc1Cc1ccccc1)c1ccccc1[N+](=O)[O-] [TCMDC-124438],42.41
19,CCNc1cc(C(=O)N[C@@H](Cc2ccccc2)[C@H](O)CNC(C)C)cc(N2CC(c3ccccc3)CCS2(=O)=O)c1 (stereo partly drawn) [TCMDC-134660],43.25
20,COc1ccc(NC(=O)[C@H](Cc2ccccc2)Nc2cc(C)nc(NCCc3cccnc3)n2)cc1 [TCMDC-134818],72.32
21,CC(c1cccc(S(=O)(=O)NCc2ccc(Cl)cc2Cl)c1)N1CCC(N2CCCCC2)CC1 (centres unmarked) [TCMDC-133564],-22.09
22,Cc1cc(NC(=O)c2cccs2)ccc1OC1CCN(Cc2ccccc2)CC1 [TCMDC-133988],37.37
23,COCCNC(=O)c1ccc(OC2CCN(Cc3ccc(F)c(F)c3)CC2)c(Cl)c1 [TCMDC-124653],4.866

row,SMILES,% Inhibition [%]
1,Clc1cccc(CNc2nc(NCCc3cnc[nH]3)nc(NC3CCCCC3)n2)c1 [TCMDC-139735],0.07512
2,CC(Cc1ccc(NC(=O)c2ccc(CNCc3ccccc3)cc2)cc1)N(CCc1cccc(Cl)c1)C(=O)OC(C)(C)C (stereo not drawn) [TCMDC-139859],-24.54
3,Fc1ccc2c(NN=Cc3ccccc3F)ccnc2c1 [TCMDC-142018],101.1
4,COc1cc(Nc2nccn3c(-c4ccsc4)cnc23)cc(OC)c1OC [TCMDC-134382],37.58
5,Cc1cc(Nc2ccc(C)c(Cl)c2)n2ncnc2n1 [TCMDC-123501],-28.24
6,COc1ccc(CNC2Cc3ccccc3C2)cc1-c1ccc(S(=O)(=O)NCCc2ccccn2)s1 [TCMDC-132255],98.81
7,N#Cc1ccc(-c2ccc(C(=O)NCCCCN3CCC(c4cn(CCCO)c5ccccc45)CC3)cc2)cc1 [TCMDC-138837],-51.57
8,Cc1cccc2nc(-c3cccc(-c4cccc(C(=O)NCc5nccn5C)c4)c3)[nH]c12 [TCMDC-132355],-47.29
9,COc1cccc(CNc2noc(-c3c(-c4ccccc4)noc3C)n2)c1OC [TCMDC-134204],10.03
10,CC(C)(C)c1ccc(NC(=O)c2ccc(CN3CCCN(Cc4cccc(F)c4)CC3)cc2)cc1 [TCMDC-136431],-15.47
11,O=C(Nc1ccc(Cl)cc1)c1ccc(CN2CCCN(Cc3ccccc3)CC2)cc1 [TCMDC-136401],-26.98
12,NC(=O)c1cc(-c2ccccc2)cc2c(C3CCC(NCc4ccccc4)C3)c[nH]c12 (stereo not drawn) [TCMDC-136335],119.1
13,O=C(NC1CCN(Cc2ccccc2)CC1)c1ccc(-c2nc3cc(Cl)c(F)cc3[nH]2)cc1 [TCMDC-140093],-50.28
14,Cc1cc(=O)c(-c2ccc(Oc3ccc(OC(F)(F)F)cc3)cc2)c(C)[nH]1 [TCMDC-137390],34.7
15,Cc1[nH]c(/C=C2\C(=O)Nc3ccc(S(=O)(=O)Cc4c(Cl)cccc4Cl)cc32)c(C)c1C(=O)N1CCC[C@@H]1CN1CCCC1 [TCMDC-125885],103.4
16,CC(C)CCNCC(O)Cn1c2ccc(Cl)cc2c2cc(Cl)ccc21 (centres unmarked) [TCMDC-125673],69.1
17,FC(F)(F)c1ccc(NC(=S)N2CCC(CN3CCC(c4c[nH]c5ccccc45)CC3)CC2)cc1 [TCMDC-140191],5.954
18,CC(C)NCc1ccc(-c2cccc(-c3nc4ccc(C(F)(F)F)cc4[nH]3)c2)cc1 [TCMDC-132739],37.23
19,O=C(Nc1ccc(Oc2ccc(OC(F)(F)F)cc2)cc1)c1ccco1 [TCMDC-124049],6.868
20,CCc1cn2c3c(cc(C(=O)N[C@@H](Cc4ccccc4)[C@H](O)CNCCOC)cc13)N(C)S(=O)(=O)CC2 [TCMDC-135799],12.82
21,CCCCN=C(N)Nc1ccc(OCCCOc2ccc(NC(N)=NCCCC)cc2)cc1 [TCMDC-137616],55.77
22,Cc1cnc(-c2ccc(NC(=O)c3coc4ccc(N5CC(C)N(C)C(C)C5)cc34)cc2)o1 (stereo not drawn) [TCMDC-141361],27.19

# From publication PMC4552634, “A New Set of Chemical Starting Points with Plasmodium falciparum Transmission-Blocking Potential for Antimalarial Drug Discovery” (PLoS ONE, 2015)
